From PubChem
MRP reversal = reverses drug resistance mediated by MRP; H69AR cells + 2 uM doxorubicin, CellTiter-Glo, 72 h; differential viability (reversal), % at 10 µM; 85,000 tested, 0.04% active; AID 602;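 active = viability drop by adding the cancer drug above about 55%, with treated viability meeting a 40% cutoff, limit read from the data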;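 also: viability without doxorubicin minus viability with 2 µM doxorubicin for each compound; larger differential means the compound sensitizes cells more to doxorubicin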
CD11b adhes inh = CD11b/CD18-fibrinogen binding inhibition. K562 CD11b/CD18 adhesion to fibrinogen, ATPlite luminescence; Mn2+ added to activate the integrin. inhibition, % at 10 µM. 93,000 tested, 0.54% active;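 active = primary inhibition of 50% or more at 10 µM, then 40% or more on retest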
Target sequence (P05107 whole entry, looked up, other chains not shown): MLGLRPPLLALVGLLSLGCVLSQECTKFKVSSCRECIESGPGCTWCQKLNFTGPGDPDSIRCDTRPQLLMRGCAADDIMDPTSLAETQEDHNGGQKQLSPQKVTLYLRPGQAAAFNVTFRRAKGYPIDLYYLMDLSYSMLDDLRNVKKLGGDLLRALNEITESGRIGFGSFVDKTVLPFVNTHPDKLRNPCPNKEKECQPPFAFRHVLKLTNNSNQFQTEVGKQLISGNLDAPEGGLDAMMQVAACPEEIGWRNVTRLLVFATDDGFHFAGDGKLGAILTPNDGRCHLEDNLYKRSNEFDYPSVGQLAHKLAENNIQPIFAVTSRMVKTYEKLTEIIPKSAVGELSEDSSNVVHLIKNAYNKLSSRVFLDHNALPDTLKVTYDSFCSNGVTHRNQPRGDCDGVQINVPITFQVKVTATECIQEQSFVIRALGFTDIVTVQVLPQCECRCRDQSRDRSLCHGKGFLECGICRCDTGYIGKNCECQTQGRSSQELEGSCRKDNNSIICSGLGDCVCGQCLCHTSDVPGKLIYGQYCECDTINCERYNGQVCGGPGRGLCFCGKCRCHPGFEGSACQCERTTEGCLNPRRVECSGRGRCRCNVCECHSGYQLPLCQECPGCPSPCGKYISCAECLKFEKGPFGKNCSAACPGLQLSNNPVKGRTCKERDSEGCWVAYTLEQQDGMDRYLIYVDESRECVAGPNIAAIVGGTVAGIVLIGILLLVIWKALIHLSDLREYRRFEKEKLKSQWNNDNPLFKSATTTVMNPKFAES
MRP-1 activ = activates MRP-1; AID 799; H69AR cells + doxorubicin, viability rescue, CellTiter-Glo; viability increase, % at 10 µM; 140,000 tested, 0.61% active;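 active = viability gain under doxorubicin at or above a set limit, the compound median plus 3 SD, cut at about 4.7% in these data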;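 also: MRP-1 overexpressing cells given doxorubicin 25 µM after compound pretreatment; 18-22 h compound pretreatment then 72 h with doxorubicin before readout; 0% = doxorubicin-only wells and 100% = vehicle-treated cells without doxorubicin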
Phagocyt inh = macrophage phagocytosis inhibition | inhibition, % at 5 µM | AID 1029 | J774A.1 macrophage IgG-bead phagocytosis, imaging | 110,000 tested, 0.07% active;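 active = inhibition above the mean of the plate negative controls plus 5 SD, cut at about 13% in these data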;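 also: phagocytic index as fraction of beads internalized from green versus red external bead signal; plate controls were DMSO negative control for no effect and cytochalasin-D positive control for full effect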
CD11b adhes enh = enhancers of human CD11b/CD18 binding to fibrinogen. P05107+P11215. activation, % at 10 µM. 93,000 tested, 0.07% active. K562 CD11b/CD18 adhesion to fibrinogen, ATPlite luminescence. AID 1499;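 active = 10 µM primary screen giving 50% or more activity, confirmed by 40% or more on retest at that dose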
sdo1 growth = restores growth of sdo1-depleted yeast. S. cerevisiae sdo1-depleted JHY4D growth rescue, OD600 30 h; active compounds read high; pdr5 snq2 efflux-pump mutant strain. z-score at 10 µM. 140,000 tested, 0.21% active. AID 817;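 active = z-score above 3 at both the 24 hr and the 30 hr optical density reads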;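 also: z-score against mean and SD of all compound wells on the same plate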
Numbers without * were called inactive; . = no result shown. Rows were chosen to be rich in hits. Some 1.3% of all compounds tested hit in one or more screens of this group.

SMILES | MRP reversal | CD11b adhes inh | MRP-1 activ | Phagocyt inh | CD11b adhes enh | sdo1 growth
Cc1ccc(NC(=O)Cc2nc(CSc3nnc(-c4ccc5c(c4)OCO5)o3)cs2)cc1 | -18 | 9 | -2 | -1 | -4 | -1.5
O=C(O)c1ccc(N/N=C/c2ccc(F)c(F)c2)cc1 | . | -13 | 7.3* | 4 | -1 | 0.4
Fc1ccc(NC(=S)Nc2ccc(F)c(Cl)c2)cc1Cl | . | 92* | -7 | 0 | -7 | -2
Cc1ncc([N+](=O)[O-])n1CCOC(=O)NC(NCc1ccccc1)C(Cl)(Cl)Cl (configuration not stated) | . | . | -4 | . | . | 0.33
O=C(C(c1ccccc1)c1ccccc1)N1CCN(CCN2C(=O)c3cccc4cccc(c34)C2=O)CC1 | . | 5 | 2 | -11 | 13 | -1.4
CCOc1ccc(Br)cc1CC(=O)O | -10 | . | -1 | . | . | 0
COc1coc(/C=C/C(=O)O)cc1=O | . | . | 1 | -4 | . | 0.19
CCOC(=O)c1c(NS(=O)(=O)c2ccc(Br)cc2)sc2c1CCC2 | -2 | . | -5 | . | . | -0.82
Oc1c(C(c2cccs2)N2CCC3(CC2)OCCO3)sc2ncnn12 (configuration not stated) | 1 | -5 | 4 | -1 | 0 | 0.89
Cc1cc(C(F)(F)F)c(C#N)c(=O)[nH]1 | 10 | . | 0 | . | . | 0.77
CCCCNC(=O)NNC(=O)c1ccc(F)cc1 | . | . | -2 | 0 | . | 0.99
C=CCn1c(SCCC(=O)O)nc2c1c(=O)n(C)c(=O)n2C | -17 | 11 | 2 | 1 | -2 | 0.63
Cc1cc(C)c(S(=O)(=O)/N=C2\C=CC(=O)C(Cl)=C2)c(C)c1 | 15 | 67* | -1 | . | 27 | -0.76
CCN(CC)CCN1C(=O)c2ccccc2NC1c1ccc(C)cc1 (configuration not stated) | -3 | 2 | -3 | 2 | -4 | 0.32
CS(=O)(=O)N(CC(=O)NCCSc1ccccn1)c1cccc2ccccc12 | . | . | -2 | 5 | . | 0.43
Oc1c(C=C2N=c3ccccc3=N2)sc(=S)n1-c1ccc(F)cc1 | . | 5 | 9.2* | -10 | 59 | -0.24
NNC(=O)CNC(c1ccccc1)c1cc(Br)ccc1NC(=O)c1ccc(Br)cc1 (configuration not stated) | . | . | 0 | -6 | . | 0.44
Cc1ccc(-n2nc3c(c2NC(=O)c2c(-c4ccccc4Cl)noc2C)CSC3)cc1 | -15 | 1 | -3 | 0 | 72* | -0.46
COC(=O)c1[nH]c2c(c1C)C(=O)CCC2 | -1 | . | -1 | . | . | 0.18
Cc1ccc(NC(=O)c2ccccc2-c2ccc(C(F)(F)F)cc2)cc1S(=O)(=O)N1CCOCC1 | . | . | -2 | -1 | . | -0.64
CCOc1ccc(OCC)c(NC(=O)Nc2ccc3c(c2)N(C)C(=O)CS3)c1 | -14 | 7 | -5 | 0 | 32 | -0.61
CCOC(=O)c1nnc(-c2ccccc2)nc1Oc1ccccc1Cl | . | -2 | 5.2* | -1 | 0 | -0.71
CN(Cc1cc2ccccc2[nH]c1=O)S(C)(=O)=O | 5 | -10 | -2 | . | 3 | 2
COc1ccc(Cc2nnc(N/N=C/c3ccc(O)cc3O)[nH]c2=O)cc1OC | . | . | 6.0* | -9 | . | 0.99
Cc1cccc2c3nc4ccccc4nc3n(CCCN3C(=O)c4ccccc4C3=O)c12 | . | . | 5.2* | -10 | . | -0.87
SMILES | MRP reversal | CD11b adhes inh | MRP-1 activ | Phagocyt inh | CD11b adhes enh | sdo1 growth
C[C@@H](C(=O)Nc1ccc2ccccc2c1)[C@@H]1C[C@@]1(C)[C@@H](NC(=O)c1ccccc1)c1ccccc1 | . | . | -2 | . | . | 1.2
COc1cc(NS(=O)(=O)c2ccc(N/C=C(\C#N)c3nc4cc(Cl)ccc4o3)cc2)nc(OC)n1 | . | 40 | 4.9* | -1 | -2 | -1.4
Cc1cc(Cl)c(S(=O)(=O)N2CCN(c3ccc(F)cc3)CC2)cc1OCC(N)=O | . | 3 | -4 | 2 | -1 | -0.03
CNC(=O)CSc1nnc(COc2ccc(Cl)cc2)n1CCOC | 0 | -9 | 9.8* | -2 | -2 | -0.29
Cc1nn(C(=O)c2cc3sccc3[nH]2)c(C)c1C | -5 | -12 | -2 | 0 | -2 | -0.29
Cc1nnc(NC(=O)COc2ccccc2)s1 | 1 | -37 | 5.1* | 0 | -1 | 1.4
CCOc1ccccc1CNC(=O)c1cc2oc3ccccc3c2n1CC | 12 | -20 | 7.6* | 186* | 0 | -0.07
